Cycloheximide cs: Cycloheximide Counterscreen for Small Molecule Inhibitors of Shiga Toxin; cell reporter, cycloheximide protein synthesis inhibition counterscreen; AID 2314, 2010; hit rate 12% among 300,000; max response, %; in the data active = max response mostly above about 13%, no sharp cut-off; inactive = mostly below about 14%; also: read at 38.3 µM for the half of the compounds with a filed dose
Shiga toxin inh: A qHTS for Small Molecule Inhibitors of Shiga Toxin. inhibition, % at 38.7 µM. hit rate 9.2% among 290,000. Vero cells, Shiga toxin protein synthesis inhibition reporter; in the data active = inhibition mostly above about 28%, no sharp cut-off; inactive = mostly below about 43%
Pf growth 96h: Primary qHTS for delayed death inhibitors of the malarial parasite plastid, 96 hour incubation; Potency, µM (highest dose often 28.7 µM), actives largely listed as inhibitors; hit rate 6.9% among 320,000; AID 504834, 2011; P. falciparum luciferase reporter growth, 96 h
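Cell-based qHTS: luciferase-tagged P. falciparum in erythrocytes (2% hematocrit, 0.05% parasitemia final) incubated with compounds for 96 hours, 37 C, 5% CO2; luciferase detection reagent then added and luminescence measured.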
Pf growth 48h: Primary qHTS for delayed death inhibitors of the malarial parasite plastid, 48 hour incubation | Potency, µM (titrated, usually from 28.7 µM), actives largely listed as inhibitors | hit rate 5.9% among 310,000 | AID 504832, 2011 | P. falciparum luciferase growth in erythrocytes, 48 h
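Firefly luciferase activity from engineered P. falciparum reports growth; inhibitors lower the luminescent signal. Cultures contained 2% hematocrit erythrocytes at 0.1% final parasitemia.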
Of the large screens only hits and unclear results are named; the others gave an inactive call. Rows were chosen to be rich in hits. Some 21% of all compounds tested hit in one or more screens of this group. Unless noted, calls follow the shape of the dose curve; as a rule, active = well fitted inhibition curve with a large enough effect; inconclusive = small, poorly fitted or top-dose-only effect, or another doubt; inactive = no such curve, though single readings can be large or run the other way.

Cc1ccc(-c2csc(/C(C#N)=C(\O)CCl)n2)cc1	Cycloheximide cs 32.5, Shiga toxin inh 93.3
O=C(OCC1CC(c2ccccc2)=NO1)c1ccc(Br)cc1 (stereo not given)	none
O=C(N/N=C/C(Br)=C/c1ccccc1)c1ccccc1[N+](=O)[O-]	Cycloheximide cs 8.7, Pf growth 48h inconclusive
COc1ccccc1CNC(=O)C(NS(=O)(=O)c1ccc2c(c1)OCCO2)C(C)C (stereo not given)	none
COc1ccc(-c2oc3ncn(CCN4CCOCC4)c(=N)c3c2-c2ccc(OC)cc2)cc1	Pf growth 48h 7.4µM
CC(C)C[C@H](NC(=O)N1c2ccccc2NC(=O)[C@@H]1C(C)C)C(=O)N[C@@H](Cc1ccccc1)C(=O)O	Pf growth 96h inconclusive
COc1c2c(nc3occc13)C(CCC(C)(C)O)(OC)C(O)CC2 (stereo not given)	Pf growth 96h inconclusive
c1ccc(CN=C2NN=C(c3ccccc3)CS2)cc1	Cycloheximide cs 55.0, Pf growth 48h inconclusive
CCOc1ccc(NC(=O)CSc2nnc(C3CC3)n2C)cc1	Pf growth 96h 2.08µM
CN=C1NN=C(c2cc(C)n(-c3ccc(Cl)cc3)c2C)CS1	Cycloheximide cs 59, Shiga toxin inh 136, Pf growth 96h inconclusive
Cc1ccc(N(C(=O)CNC(=O)c2ccco2)C(C(=O)NC2CCCCC2)c2cccnc2)cc1 (stereo not given)	Pf growth 96h inconclusive
CCOC(=O)c1sc(N/N=C/c2cccc(C)c2)nc1C	none
Cc1cccc(N=C2NC(=O)/C(=C/c3cccs3)S2)c1	Cycloheximide cs 34.5, Shiga toxin inh active
c1nnc(NC2=NCCCCC2)s1	Cycloheximide cs 21.7, Pf growth 96h 5.86µM
Cc1cc(C)c2ccc3c(C)c(C)nc3c2[nH]1	Pf growth 48h 3.7µM
c1ccc(CNc2ncnc3c2oc2ccccc23)nc1	Cycloheximide cs 23, Shiga toxin inh 59
COc1ccc(C(C)(C)C)cc1NC(=O)c1cc(S(=O)(=O)N(C)C)ccc1N1CCCC1	Pf growth 96h 9.28µM, Pf growth 48h 13.1µM
COc1ccc(OC)c(S(=O)(=O)NCC(c2cccs2)N2CCc3ccccc3C2)c1 (stereo not given)	Pf growth 96h inconclusive, Pf growth 48h 15µM (no result: Cycloheximide cs, Shiga toxin inh)
CCOc1ccc2c(c1)-c1c(ssc1=S)C(C)(C)N2C(=O)c1ccco1	Pf growth 96h 1.31µM, Pf growth 48h 2.33µM
Cc1ccc(C)c(N(CC(=O)NC2CCCC2)C(=O)c2csnn2)c1	none
COc1ccccc1CNC(=O)Cc1csc(NC(=O)Nc2ccccc2OC)n1	Pf growth 96h 13µM, Pf growth 48h inconclusive (no result: Cycloheximide cs, Shiga toxin inh)
O=C(O)CCC(=O)Nc1ccc2c(c1)oc1ccccc12	none
O=C(c1ccccn1)N1CCCC(N2CCN(Cc3ccc4c(c3)OCO4)CC2)C1 (stereo not given)	Pf growth 96h inconclusive
CC1(COc2ccc(CC3SC(=O)NC3=O)cc2)CCCCC1 (stereo not given)	none (no result: Cycloheximide cs, Shiga toxin inh)
CCN(CC)C(=O)CNC(=O)c1nn(-c2ccc(OC)c(Cl)c2)c(=O)c2ccccc12	Pf growth 48h 4.15µM
COc1ccc(CNC(=O)COC(=O)c2ccc(OCc3c(C)noc3C)cc2)cc1OC	Pf growth 96h inconclusive
CCOC(=O)/C=C(C)\C=C\c1c[nH]c2ccccc12	Cycloheximide cs 30, Shiga toxin inh 56, Pf growth 48h 13µM
CCOC(=O)c1sc(=S)n(-c2cc(OC)ccc2OC)c1N	Pf growth 96h 9.28µM
Cc1cccc(NS(=O)(=O)c2cccc3cccnc23)n1	Pf growth 96h 1.7µM
COc1cccc(NC(=O)COC(=O)c2ccccc2C(=O)N(C)c2ccccc2)c1	Pf growth 48h inconclusive (no result: Cycloheximide cs, Shiga toxin inh)
COc1cc(CN/C(C)=C(\C#N)C(N)=O)cc(OC)c1OC	Pf growth 96h 2.1µM
CCOC(=O)C1=NNC(C(=O)c2ccccc2)C1c1ccc(C)cc1 (stereo not given)	Pf growth 96h 2.08µM, Pf growth 48h 1.65µM
COc1ccc(OC)c(NC(=O)Cc2ccc(NC3=NC4CS(=O)(=O)CC4S3)cc2)c1 (stereo not given)	Pf growth 96h 12µM
COc1ccc(C2=C3C(=O)OCC3Cc3ncn(Cc4ccccc4)c32)cc1 (stereo not given)	Pf growth 96h inconclusive (no result: Cycloheximide cs, Shiga toxin inh)
Cc1ccc(N=Nc2cc(C)ccc2O)c(C)c1	Cycloheximide cs 36, Shiga toxin inh 77
COc1ccc(Nc2nc(N)c(C(=O)c3ccc(OC)cc3)s2)cc1	Pf growth 48h inconclusive
O=C(Nc1ccc(Br)cc1F)c1ccc2c(c1)N(Cc1ccccc1)C(=O)CS2=O (stereo not given)	Pf growth 96h inconclusive, Pf growth 48h inconclusive

High-throughput results deposited in PubChem BioAssay by National Center for Advancing Translational Sciences (NCATS).
